Experimental findings from PubChem BioAssay (NCATS) are described below.

Results filed as inconclusive are left out. A call without a number means that no potency is given here. The source made the active and inactive calls. Calls follow the shape of the dose curve; as a rule, active = well fitted curve in the direction sought with a large enough effect; inconclusive = small, poorly fitted or top-dose-only effect, or another doubt; inactive = no such curve, though single readings can be large; an effect the other way counts as inactive or inconclusive.

A short description of assay [1]: qHTS to identify inhibitors of the type 1 interferon - major histocompatibility complex class I in skeletal muscle: primary screen against the NCATS Pharmaceutical Collection (AID 1347407).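 Also: luminescence of HiBiT knocked into endogenous HLA-B as interferon-induced MHC class I level.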 The method, boiled down:
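Immortalized human myoblasts (C25cl48) with HiBiT knocked into endogenous HLA-B*08:01 were stimulated with 4 ng/ml IFN-beta and treated with compounds (8-point, 1:5, top 46 uM final) for 24 h at 37 C; HiBiT lytic luminescence read.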
(In general: In qHTS, concentration-response curves come from the screen itself.)

Assay [2] has as its target Nuclear receptor subfamily 1 group I member 3 (Homo sapiens) (UniProt Q14994). The assay can be described thus: qHTS for Constitutive Androstane Receptor (CAR) Agonist screened against the NCATS CANVASS Library (AID 1347373).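 Also: every well also contained 1.5 µM PK11195 alongside the test compound.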 The method, boiled down: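 Cells were plated and allowed to attach for 4hr, then dosed with compound in an 11-point series alongside 1.5uM PK11195. After 24hr at 37C, viability was measured fluorometrically and CAR-driven CYP2B6 reporter luminescence was recorded.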

Assay [3] can be described thus: 10-beta competent E. coli microbial cell viability qHTS against the NCATS CANVASS Library (AID 1347376). Also: series mostly up to about 46 µM. The method, boiled down: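 Bacterial suspension diluted to 0.2 OD was dosed with compounds, 11-point series, then held overnight at 37C. BacTiter-Glo reagent was added, and after 20 min at room temperature ATP-dependent luminescence was measured.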
Assay [4] in a line: qHTS for H2AX Agonists against the NCATS CANVASS Library (AID 1347378). The method in brief: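 CHO-K1 cells were plated overnight at 37C, then exposed to compounds (concentration series, 0.76% DMSO final) for 3 hr at 37C. Lysates received Eu-cryptate anti-pH2AX (S139) and d2 anti-H2AX antibodies; after 24 hr at room temperature, TR-FRET 665/620 nm ratio was read.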
The nature of assay [5]: qHTS for Inflammasome Signaling Inhibitors: IL-1-beta AlphaLISA screen against the NCATS CANVASS Library (AID 1347379).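 Also: human THP-1 cells primed with LPS then triggered with ATP; secreted IL-1B measured as AlphaLISA emission at 615 nm; lower signal means less IL-1B release which is the wanted effect.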 The method in brief:
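Secreted IL-1B from human THP-1 cells quantified by AlphaLISA 16 hr after compound addition (final up to 57.5 uM). A 1 hr compound pretreatment preceded inflammasome activation with 250 ng/mL LPS plus 1.25 mM ATP (final).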

Assay [6] is described as follows: qHTS for Antimalaria activity screened against the NCATS CANVASS Library (AID 1347380).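 Also: Plasmodium falciparum strain Dd2 asexual parasites grown in red blood cells; series mostly up to about 29 µM; nearly all actives have a fitted effect of over 40% in size.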 The method, boiled down:
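Compounds are titrated over 11 concentrations onto Dd2 parasite cultures (0.3% parasitemia, 2.5% hematocrit). Growth over 72 h at 37C in low oxygen is measured as SYBR Green DNA fluorescence after lysis.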

A short description of assay [7]: Inflammasome Signaling qHTS Counterscreen: IL-1-beta AlphaLISA counterscreen against the NCATS CANVASS Library (AID 1347381).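 Also: cell-free check with purified IL-1β in medium and no THP-1 cells; series mostly up to about 57 µM.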 The method in brief:
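Purified IL-1-beta (4 pg/well) + compound, 11-pt conc. series; acceptor beads 6 ug/mL + biotin-Ab 0.6 nM final, 1 h RT; SA-donor 24 ug/ml final, 30 min dark RT; read ex 680/em 615.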

Assay [8] in a line: Cytotoxicity qHTS for assessment of Hepg2 cells membrane integrity screened against the NCATS CANVASS Library (AID 1347387). The method, boiled down:
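Cells were seeded at 2000 per well and left overnight to attach. Compounds were pin-transferred to give 0.59 nM - 46 uM in an 11-point series and incubated 5 hr at 37C. CytoTox-ONE reagent was added and, after 10 min at room temperature, fluorescence (ex 560, em 590 nm) was read.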

Assay [9] is described as follows: qHTS assay for small molecule disruptors of mitochondrial membrane potential screened against the NCATS CANVASS Library (AID 1347389). Also: series mostly up to about 46 µM; nearly all actives have a fitted effect of over 60% in size. The method, boiled down:
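Mitochondrial depolarization in HepG2 cells is scored as a falling aggregate-to-monomer fluorescence ratio after 1 hr compound exposure and 30 min staining with Mito-MPS dye at 37C, each compound tested as an 11-point titration.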

Assay [10] is described as follows: Secretion counterscreen for inhibitors of the SERCaMP assay screened against the NCATS CANVASS Library (AID 1347390).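 Also: light from luciferase secreted into medium read as a measure of general secretion; series mostly up to about 77 µM.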 The method in brief: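 SH-SY5Y cells expressing constitutively secreted GLuc, 1000 cells/well, attached 4 h at 37C, then exposed to compounds (0.001 - 77 uM, 11-pnt series) for 20 h. Coelenterazine added; luminescence read to flag secretory-pathway interferers.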

Assay [11] in a line: qHTS for activators of Nrf2/ARE signaling pathway screened against the NCATS CANVASS Library (AID 1347391). Also: nearly all actives have a fitted effect of over 60% in size. The method in brief: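 Beta-lactamase reporter signal, read as 460 and 530 nm emission under 405 nm excitation after 2 h CCF4 loading, reflected ARE activation in HepG2 cells treated 16 h with an 11-point series.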
A short description of assay [12]: qHTS for activators of dead-cell proteases activity screened against the NCATS CANVASS Library (AID 1347392).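 Also: luminescence from protease leaking out of membrane-damaged cells cleaving impermeant substrate; rising signal means more cytotoxicity.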 The method in brief:
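Luminescent dead-cell protease readout (AAF-aminoluciferin, 15 min, room temperature) after 5 h compound treatment of HepG2 cells (2000/well, pre-attached 18 h). Eleven concentrations.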

Assay [13] in a line: qHTS for inhibitors of ER calcium dysfunction: SERCaMP assay screened against the NCATS CANVASS Library (AID 1347393).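 Also: series mostly up to about 77 µM; lower secreted reporter signal means inhibitor of ER calcium depletion; nearly all actives have a fitted effect of over 40% in size.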 The method, boiled down:
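Thapsigargin-induced ER calcium depletion drives GLuc-SERCaMP secretion from SH-SY5Y cells; compounds given 16 h beforehand were scored by lowered coelenterazine luminescence after 4 h challenge.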

Assay [14] can be described thus: Vero-766 cells viability qHTS against the NCATS CANVASS Library: Counterscreen for Zika virus inhibition assay (AID 1347394). Also: series mostly up to about 46 µM; nearly all actives have a fitted effect of over 60% in size. The method in brief: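 Uninfected Vero 766 (African green monkey) cells, 1000/well, attached overnight, then exposed 72 h at 37C to compounds (11-point qHTS). Viability read by CellTiter-Glo luminescence; media-only wells served as 100% inhibition.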

Assay [15] in a line: qHTS for inhibitors of Wild type Zika virus screened against the NCATS CANVASS Library (AID 1347396).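 Also: ATP luminescence of surviving cells so rescue from viral cell killing; series mostly up to about 46 µM.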 The method, boiled down: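 Protection against wild-type Zika cytopathic effect is measured in African green monkey Vero 766 cells exposed to an 11-point compound series. Surviving cells are quantified by CellTiter Glo luminescence after 72 h.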
The nature of assay [16]: Viability qHTS for inhibitors of the SERCaMP assay screened against the NCATS CANVASS Library (AID 1347400). Also: series mostly up to about 92 µM; nearly all actives have a fitted effect of over 70% in size. The method in brief:
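Seed SH-SY5Y-GLuc SERCaMP MJH297 cells at 1000 per well, incubate 4 h, add compounds across an 11-point range, incubate 48 h at 37C, then add CellTiter-Glo and read luminescence.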

The nature of assay [17]: Redox Reaction Profiling qHTS: Assay Interference Panel against the NCATS CANVASS Library (AID 1347401). The method in brief:
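Redox-cycling liability assessed as DTT-driven conversion of resazurin (5 uM, with 200 uM DTT, HEPES pH 7.3) to fluorescent resorufin. Fluorescence at 525/598 nm measured initially and after 15 min dark incubation.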

Assay [18] is described as follows: qHTS to identify inhibitors of the type 1 interferon - major histocompatibility complex class I in skeletal muscle: primary screen against the NCATS LOPAC collection (AID 1347405).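 Also: lytic HiBiT luminescence reporting HLA-B protein level.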 The method, boiled down:
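First, engineered myoblasts carrying HLA-B-HiBiT were seeded in medium lacking dexamethasone with 4 ng/ml IFN-beta. After 1 hr, compounds were pinned in (top 46 uM final, 7 points). After 24 hrs at 37 C, luminescence was measured following 10 min lysis.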

Assay [19] is described as follows: qHTS for inhibitors of adenylyl cyclases using a fission yeast platform: a pilot screen against the NCATS LOPAC library (AID 1347410). The method, boiled down:
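S. pombe CHP2027 (AC9-GNAS-PDE4D2) carrying a PKA-repressed fbp1-GFP reporter was exposed to LOPAC compounds (final up to 57 µM) for 18 h at 30C in the dark, in EMM with histidine, lysine and uracil; GFP gain-of-signal read by laser scanning cytometry.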

Assay [20] can be described thus: qHTS to identify inhibitors of the type 1 interferon - major histocompatibility complex class I in skeletal muscle: primary screen against the NCATS Mechanism Interrogation Plate v5.0 (MIPE) Libary (AID 1347411). Also: nearly all actives have a fitted effect of over 65% in size. The method in brief:
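Seed engineered human myoblasts (HLA-B HiBit) in medium without dexamethasone containing 4 ng/ml IFN-beta; after 1 hr add compound titrations (top 46 uM final). Incubate 24 hrs at 37 C, lyse 10 min with HiBiT reagent, read luminescence.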

Sequence of Nuclear receptor subfamily 1 group I member 3 (Homo sapiens) (Q14994 whole entry, looked up): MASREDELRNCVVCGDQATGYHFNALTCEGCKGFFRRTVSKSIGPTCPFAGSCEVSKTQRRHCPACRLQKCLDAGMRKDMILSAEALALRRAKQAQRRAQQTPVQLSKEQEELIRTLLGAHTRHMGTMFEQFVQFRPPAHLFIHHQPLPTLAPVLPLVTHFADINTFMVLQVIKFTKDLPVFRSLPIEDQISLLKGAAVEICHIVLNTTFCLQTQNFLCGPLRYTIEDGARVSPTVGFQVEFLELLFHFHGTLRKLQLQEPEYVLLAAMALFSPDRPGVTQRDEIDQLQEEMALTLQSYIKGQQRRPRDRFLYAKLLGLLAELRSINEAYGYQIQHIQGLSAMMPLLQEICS

In the case of `CC1(C)OC[C@@H](COC(=O)CCc2ccc(OC[C@@H](O)CNCCNC(=O)N3CCOCC3)cc2)O1`, the Potency result in assay [1] was “inactive”.
`CN1CCC[C@@H]1c1cccnc1`: the compound was called inactive in [2], in assay [3], in assay [4], in assay [5], in assay [6] and in assay [7]. In addition, the compound was classed as inactive in assay [8], in [9], in assay [10], in assay [11], in assay [12] and in assay [13]. Moreover, the call in assay [14], in [15], in assay [16] and in [17] was inactive. For the same compound, in [1], the Potency result is “inactive”.
For `CC[C@H](C)C(=O)O[C@H]1CCC=C2C=C[C@H](C)[C@H](CC[C@@H]3C[C@@H](O)CC(=O)O3)[C@H]21`, the call in [18] and in [19] was inactive. The Potency entry in assay [20] was “inactive”.
Take `N[C@H](CO)C(=O)O`: the compound was classed as inactive in [18] and in assay [19].
Consider `CCCCN1CCCC1C(=O)Nc1c(C)cc(C)cc1C` (stereo unspecified), for which, in [1], the Potency entry was “inactive”.
Take `CC(C)(C)NC(=O)[C@@H]1CN(Cc2cccnc2)CCN1C[C@@H](O)C[C@@H](Cc1ccccc1)C(=O)N[C@H]1c2ccccc2C[C@H]1O`: the Potency result in assay [1] is “inactive”.
Regarding `CC(=O)O[C@H]1C[C@@H]2CC[C@@H]3[C@H](CC[C@@]4(C)[C@H]3C[C@H]([N+]3(C)CCCCC3)[C@@H]4OC(C)=O)[C@@]2(C)C[C@@H]1[N+]1(C)CCCCC1`, the call in assay [18] and in [19] was inactive.
Take `CCCn1c(=O)[nH]c(=O)c2[nH]cnc21`: the outcome in assay [18] and in assay [19] was inactive.
Consider `CNCCC(Oc1ccccc1C)c1ccccc1` (stereo unspecified), for which the compound was classed as inactive in [18] and in [19].
For the compound `CC(C)COC(=O)OCN1C(=O)CN(CCN2CC(=O)N(COC(=O)OCC(C)C)C(=O)C2)CC1=O`, the compound was classed as inactive in assay [18] and in assay [19].
Take `O=C(O)c1cc2cc(Cc3cccnc3)ccc2o1`: the outcome in [18] and in assay [19] was inactive.
With `COc1cc(OC)cc(OC)c1`, in assay [1], the Potency entry was “inactive”.
Same read-out and setting: in the case of `CC(C)(Oc1ccc(Cl)cc1)C(=O)O` it was “inactive”; in that of `CC[N+](CC)(CCNC(=O)C(=O)NCC[N+](CC)(CC)Cc1ccccc1Cl)Cc1ccccc1Cl`, “inactive”.
Same read-out and setting: as for `O=S1(=O)c2cccc3cccc(c23)N1CCCN1CCN(c2ccc(F)cc2)CC1`, the entry is “inactive”.
With `O=C1CCC(c2ccc(-n3ccnc3)cc2)=NN1`, the compound was called inactive in [18] and in [19].
As to `COC(=O)CCc1ccc(OCC(O)CNC(C)C)cc1` (stereo unspecified), in [1], the Potency result was “inactive”.
In the case of `CCOC(=O)n1ccn(C)c1=S`, the Potency result in assay [1] was “inactive”.
Regarding `N[C@@H](Cc1cnc[nH]1)C(=O)O`, the outcome in assay [18] and in assay [19] was inactive.
With `Cc1cccc(C)c1NC(=O)CN1CCN(CCCC(c2ccc(F)cc2)c2ccc(F)cc2)CC1`, the Potency entry in [1] is “inactive”.
As for `C1CCc2nnnn2CC1`, the outcome in assay [18] and in [19] was inactive.
For `CCCC1O[C@@H]2C[C@H]3[C@@H]4CCC5=CC(=O)C=C[C@]5(C)[C@H]4[C@@H](O)C[C@]3(C)[C@]2(C(=O)CO)O1` (stereo partly specified), the outcome in [18] and in [19] was inactive.
In the case of `CCOc1ccc2nc3cc(N)ccc3c(N)c2c1`, the Potency entry in [1] was “inactive”.
In the case of `CC(=O)N/N=C/c1ccc([N+](=O)[O-])o1`, the Potency entry in [1] is “inactive”.
On the same count and under the same terms, as for `Cc1ccc(O)c2ncccc12`, the entry is “inactive”.
For `CN1C2CCC1CC(OC(=O)c1c[nH]c3ccccc13)C2` (stereo unspecified), the call in assay [18] and in assay [19] was inactive.
As for `Nc1cc(Cl)c(NC2=NCCN2)c(Cl)c1`, the outcome in assay [18] and in assay [19] was inactive.
Turning to `Cc1cc(N)c2cc(NC(=O)Nc3ccc4nc(C)cc(N)c4c3)ccc2n1`, the Potency result in [1] was “inactive”.
On to `COC(=O)[C@H]1[C@H]2C[C@H]3c4[nH]c5ccccc5c4CCN3C[C@H]2CC[C@@H]1O`, for which the call in [18] and in assay [19] was inactive.
Consider `CCC(NC(C)C)C(O)c1ccc(O)c(O)c1` (stereo unspecified), for which the compound was called inactive in assay [18] and in [19].
For `C[N+]1(CCCCC[N+]2(C)CCCC2)CCCC1`, the outcome in assay [18] and in assay [19] was inactive.
`Oc1ccc(O)cc1`: the result in assay [18] and in assay [19] was inactive. Moreover, the Potency entry in assay [1] was “inactive”.
Regarding `CC1(C)CCC(NC(=O)[C@@H](N)CCC(=O)O)CC1`, the compound was called inactive in assay [18] and in assay [19].
As for `CC(CCc1ccccc1)NCC(O)c1ccc(O)c(C(N)=O)c1` (stereo unspecified), the result in assay [18] and in [19] was inactive.
